# Data from the supplement of paper PMC6555819.
# Columns and labels:
# Assay in all cases: PBM binding z-score (relative to random genomic background probes); higher = stronger binding; sequences stand for … in GC…GCGATTGACAGCGTAGAATGAAGG
# [1] = tested on: FXR:RXRa (NR concentration 270 nM, RXRa partner concentration 90 nM)
# Method in brief: (§1)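 Antibodies against each partner of ligand-free nuclear receptor dimers (one per run) detected binding on custom Agilent 4×180K protein-binding microarrays after 1 h incubation. The double-stranded probes had 34-nt variable regions carrying direct-repeat seeds, single-nucleotide variants, half-site ablations and random human genomic background sequences. Binding z-scores, from regression-normalized fluorescence, use the random background probes as reference.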
# [2] = tested on: LXRa:RXRa (NR concentration 270 nM, RXRa partner concentration 90 nM)
# Method in brief: as §1
# [3] = tested on: LXRa homodimer (NR concentration 270 nM)
# Method in brief: as §1
# [4] = tested on: LXRb:RXRa (NR concentration 270 nM, RXRa partner concentration 90 nM)
# Method in brief: as §1
# [5] = tested on: LXRb homodimer (NR concentration 270 nM)
# Method in brief: as §1
# [6] = tested on: PPARa:RXRa (NR concentration 270 nM, RXRa partner concentration 90 nM)
# Method in brief: as §1
# [7] = tested on: PPARg:RXRa (NR concentration 180 nM, RXRa partner concentration 90 nM)
# Method in brief: as §1
# [8] = tested on: PPARg:RXRa 270nM:90nM, anti-RXR (NR concentration 270 nM, RXRa partner concentration 90 nM)
# Method in brief: as §1
# [9] = tested on: PPARg:RXRa 30nM:10nM, anti-RXR (NR concentration 30 nM, RXRa partner concentration 10 nM)
# Method in brief: as §1
# [10] = tested on: PPARg:RXRa 90nM:30nM, anti-RXR (NR concentration 90 nM, RXRa partner concentration 30 nM)
# Method in brief: as §1
# [11] = tested on: PPARg:RXRa DBDmut IVT, anti-RXR (DBD mutation: RXRa K156A/R161A, NR concentration 270 nM, RXRa partner concentration 90 nM)
# Method in brief: as §1
# [12] = tested on: PPARg:RXRa IVT, anti-PPARg (NR concentration 270 nM, RXRa partner concentration 90 nM)
# Method in brief: as §1
# [13] = tested on: PPARg DBDmut:RXRa IVT, anti-PPARg (DBD mutation: PPARg1 K132A/R137A, NR concentration 270 nM, RXRa partner concentration 90 nM)
# Method in brief: as §1
# [14] = tested on: PPARg DBDmut IVT, anti-PPARg (DBD mutation: PPARg1 K132A/R137A, NR concentration 270 nM)
# Method in brief: as §1
# [15] = tested on: PPARg homodimer (NR concentration 180 nM)
# Method in brief: as §1
# [16] = tested on: PXR:RXRa (NR concentration 270 nM, RXRa partner concentration 90 nM)
# Method in brief: as §1
# [17] = tested on: PXR homodimer (NR concentration 270 nM)
# Method in brief: as §1
# [18] = tested on: RARa:RXR (NR concentration 270 nM, RXRa partner concentration 90 nM)
# Method in brief: as §1
# [19] = tested on: RARa homodimer (NR concentration 270 nM)
# Method in brief: as §1
# [20] = tested on: RARb:RXRa (NR concentration 270 nM, RXRa partner concentration 90 nM)
# Method in brief: as §1
Sequence,PBM binding z-score [1],PBM binding z-score [2],PBM binding z-score [3],PBM binding z-score [4],PBM binding z-score [5],PBM binding z-score [6],PBM binding z-score [7],PBM binding z-score [8],PBM binding z-score [9],PBM binding z-score [10],PBM binding z-score [11],PBM binding z-score [12],PBM binding z-score [13],PBM binding z-score [14],PBM binding z-score [15],PBM binding z-score [16],PBM binding z-score [17],PBM binding z-score [18],PBM binding z-score [19],PBM binding z-score [20]
CCGACTGGGGCAAAAGGTTACCATAAGCCAGCCC,0.815,3.36,-0.19,1.86,-1.26,3.28,4.13,5.64,3.64,5.79,3.77,4.07,-0.978,-1.25,1.06,1.68,-0.41,2.83,0.0331,2.8
CCTCGGAGGACAGAAGGTCAGCGCTGTCCGCTTT,1.68,2.01,0.184,1.17,-0.704,2.2,-0.154,1.57,-0.543,0.613,-0.144,0.0652,-1.29,-1.5,1.24,1.96,-0.497,2.76,0.504,3.68
CGTCCTAGGTCAGAGAGGTCAGTGAATGCCGAGT,3.96,3.93,2.32,3.09,-0.0595,3.75,2.04,3.12,0.277,1.95,2.86,3.03,-0.901,-1.15,5.14,4.85,8.52,4.68,2.45,4.4
GGAACGAGGGCAAACTTGATAGCATCTGTCGACG,1.14,0.523,-0.0239,0.598,-0.25,2.18,1.54,1.87,0.362,1.16,4.42,3.21,0.0378,-0.343,0.366,0.618,0.169,0.525,-0.264,2.16
CCTATTAGTTGACGATAAGGGCAACCGAAGCTCG,0.29,0.114,-0.102,0.152,0.201,0.204,0.482,0.0797,0.0506,0.157,0.107,-0.036,0.257,0.471,1.85,0.261,0.241,0.847,1.05,1.33
GCTATTAGTTGAAAGGGCAACGGAATGATTCTCG,0.364,0.524,0.225,0.73,-0.171,2.5,2.45,4.33,2.24,4.02,0.701,0.992,1.04,0.361,0.8,0.606,0.255,1.19,0.995,1.93
CGAACTAGGTCATTGACAGTACAGTGAATAGTAA,4.63,2.68,0.32,2.02,0.232,4.98,7.68,6.38,3.77,5.67,7.66,8.48,3.53,2.28,1.89,1.64,0.291,2.03,0.0313,3.67
TCTTGTAGATCAACCGGAGGTTAAGAAAGATCGA,0.397,1.58,1.09,1.17,-0.00394,1.26,-0.257,1.55,2.69,2.15,1.73,0.867,0.463,0.343,-0.156,0.984,0.000543,1.25,-0.186,0.743
ATCGAAAGGTCTAGGTGAGTATAGAGAAAGGGAA,0.504,0.836,0.254,0.163,0.443,0.539,0.509,0.366,0.34,0.331,0.689,1.37,0.807,0.731,0.408,0.216,0.272,0.406,0.837,1.71
AATACAGGGTCATCGTAGGCCAGAGCACGCACAG,7.49,6.27,2.28,4.72,1.31,5.79,6.53,6.08,3.29,4.98,2.92,4.29,2.99,0.869,3.33,4.96,0.778,5.48,0.827,4.21
GATACAGGGTCAAGGCCTGAGTACGCGTATTGAT,6.17,3.94,-0.32,3.35,-0.67,5.35,5.34,5.5,2.3,4.29,2.78,3.87,0.27,0.16,1.74,3.43,0.0722,3.99,0.47,4.4
AGTCAAAGTTCATTAGGTAACGTAAGATTCAGCT,5.94,6.16,5.2,3.29,1.67,4.63,6.37,6.16,3.38,5.54,1.93,4.02,1.72,1.88,3.26,4.83,6.94,3.77,1.92,4.7
TCATATGGGTAAAGGTGAAAGTCGAACGATATGA,0.574,1.13,-0.287,1.09,-0.607,3.53,5.17,5.52,4.64,5.69,3.36,3.75,1.24,0.532,0.852,0.764,-0.418,1.66,0.221,1.79
ACTCGGAGGACAAAGGTCAGAGGTACGCCAGTGA,4.04,4.06,1.7,3.26,-0.137,5.14,7.26,6.74,4.88,7.16,0.77,3.42,0.61,0.441,3.17,3.86,0.587,4.61,0.603,4.43
AGAAGGAGGGCACGCTGAGTTGATAGCAGAGTAG,0.55,0.52,-0.359,0.551,0.0256,1.83,1.89,1.81,0.436,1.01,4.39,4.02,0.794,0.398,0.378,1.16,0.294,0.766,-0.141,2.32
AGAACGAGGGCAATGAGTTGATAGCTCGGGTGGC,0.0898,-0.196,-0.745,-0.286,-0.548,1.23,1.03,0.695,-0.213,0.434,3.68,2.41,0.337,-0.763,-0.195,1.36,5.33,0.0914,-0.796,2.08
ATCGAAAGATCGAAGGTGAGTATACCCACCCGAA,0.128,-0.167,-0.351,-0.103,-0.379,0.477,0.73,0.539,0.2,0.266,-0.781,0.354,-0.115,-0.0294,-0.0886,0.0692,-0.598,0.121,0.67,0.215
ACTCGGAGGACAAAGCTCAGAGCTACGCCAGTGA,-0.419,-0.663,-0.768,-1.06,-0.958,-0.608,0.401,-0.00696,-0.67,-0.314,-0.219,-0.357,-0.787,-1.32,-1.15,-0.902,-0.759,-1.14,-0.639,0.77
ATATGCAGGTTACATCCGGGTCATTCAGGCTATG,2.7,4.82,0.974,2.99,0.382,3.53,2.58,2.61,0.935,1.49,3.86,4.01,0.813,1.04,1.59,3.71,1.94,3.45,0.262,2.34
